# Hit rate of the full screen: of about 69,000 compounds, about 8,600 (12%) showed an effect of 50% or more. Only a selection was taken, and strong results are over-represented in it overall.
# System: Plasmodium berghei
# Test: Screen against P. berghei liver stage (PbLuc), transformed with Luciferase, at 10uM
# Assay type: functional, HepG2
# Settings: tested at 10 uM
row,Structure (SMILES),INHIBITION [%]
1,CCNc1ncc(C(=O)NCc2csc(-c3ncccn3)n2)cn1,62.2
2,COc1c(C2CCCN2CC(=O)N(C)Cc2ccco2)c(C)nn1C (stereo not drawn),89.4
3,Cc1cnn(CC2CN(Cc3cccc(C(N)=O)c3)CCO2)c1 (stereo not drawn),16.9
4,COc1c(C2CCCN2Cc2csc(C(C)C)n2)c(C)nn1C (stereo not drawn),20.1
5,Cc1nc(C2CCCN(C(=O)c3cc(Cl)c[nH]3)C2)sc1C (stereo not drawn),40.9
6,Cn1ccnc1CN1CCC2(COCCN(Cc3ccsc3)C2)C1 (stereo not drawn),25.1
7,O=C(NC[C@H]1OC[C@@H]2CN(Cc3ccco3)CC[C@@H]21)c1cccnc1,8.03
8,Cc1nc(C2(O)CCCNCC2)sc1CCOc1ccc(Cl)cc1 (stereo not drawn),73.9
9,Cc1cc(C)c2c(c1)C(NCc1c(C)nn(C)c1N(C)C)CCO2 (stereo not drawn),16.515
10,COc1cc(CNCC2CNc3ccnn3C2)ccn1 (stereo not drawn),23.7
11,CC(C)(C)OC(=O)N1CCCc2ccc(NCc3ccon3)cc21,55.4
12,CN(Cc1n[nH]c2c1CCC2)C(=O)CCc1cc2n(n1)CCCNC2,0.72
13,CNC(=O)c1cc2c(nc1NCC1CC1)CCN(c1ccncn1)CC2,32.4
14,O=C(NCc1cccnc1)C1=NOC2(CCCN(CCO)C2)C1 (stereo not drawn),60.1
15,O=c1c2sccc2nc2n1CCN(Cc1ccsc1)CC2,5.11
16,CCOCCOC(C)C(=O)NCc1cn2cc(Cl)ccc2n1 (stereo not drawn),53.4
17,Cn1nnc2c1CCN(Cc1ccccc1)C2COCC1CC1 (stereo not drawn),33.5
18,COC(=O)c1cccc(C(=O)N2CCN(c3ccccc3F)CC2)n1,30
19,Cc1nc(CN2C(=O)C[C@H]3[C@H]2CCN3C2CCOCC2)cs1,20.1
20,CC(C)c1nc(CN2CCN(Cc3ccccn3)CC2)cs1,-53.5

row,Structure (SMILES),INHIBITION [%]
1,CC(C)(CO)Nc1c(NCc2ccncc2)c(=O)c1=O,32.8
2,Cc1cc(S(C)(=O)=O)c(C)c(S(=O)(=O)NCC2CCCO2)c1 (stereo not drawn),48.4
3,CCOC1COC2(CCN(Cc3cccc(F)c3)CC2)C1 (stereo not drawn),31.6
4,CSc1c(CC(=O)O)n(C)c2ccccc12,-9.98
5,CSCC[C@H](NC(C)=O)C(=O)N(C)Cc1ccc(-n2cccn2)cc1,54.4
6,CS(=O)(=O)N1CCc2sc(C(=O)NCCc3ccccn3)cc21,-47.8
7,Fc1ccccc1CN1CCCN(c2ccc3cc[nH]c3n2)CC1,70.4
8,COCC(=O)Nc1cc(S(=O)(=O)C(F)(F)F)ccc1OC,33.7
9,Cc1ccc(NC2CCCN(CCc3ccccc3)C2)nn1 (stereo not drawn),-28
10,CN(C)Cc1noc2c1CN(Cc1ccc[nH]1)CC2,73.2
11,Cc1csc(CN2CC[C@H]3O[C@H](C(=O)Nc4cccnc4)CC[C@H]32)n1,81.5
12,CCn1cc(CN2CCN(CC(O)c3cc(C)ccc3C)CC2)c(C)n1 (stereo not drawn),43.6
13,CC(C)c1cc(CN2CCC(CC(=O)O)CC2)no1,53
14,O=C(c1ccc2c(c1)OCO2)N1CCCC(n2ccnc2)C1 (stereo not drawn),-9.37
15,Cc1nc(CN2C(=O)COC3(CCN(C)CC3)C2C)cs1 (stereo not drawn),8.03
16,CNc1ncccc1C(=O)N1CCN(Cc2ccc(C)cc2)C(=O)C1C (stereo not drawn),-11.5
17,CC(C)c1nnc(NC(=O)CN2C(=O)c3ccccc3NC2C(C)C)s1 (stereo not drawn),19.4
18,c1cc(CNCc2cccc3c2OCCO3)cc(Cn2cncn2)c1,-8.41
19,N#Cc1ccc(N2CCCC3(CCN(c4cccnc4)CC3)C2)cc1,85.6
20,COc1ccc(F)cc1C(C)NC(=O)NCCCn1cncn1 (stereo not drawn),11.9

row,Structure (SMILES),INHIBITION [%]
1,CC(C)(CO)Nc1cc(-c2ccncc2)ncn1,44.1
2,CSC1(CNc2ncc(Br)cn2)CCOCC1,45.7
3,Cn1cc(CN2CCCC3(CCN(C(=O)c4ccccn4)C3)C2)cn1 (stereo not drawn),11.3
4,Nc1nc(CN2CCN(c3nccs3)CC2)cs1,22.3
5,CCc1c(C)n(CC(=O)OC)c2nc3ccccc3n2c1=O,15
6,CCCc1cc(CNc2cc(CCC)nc3ccnn23)on1,53.5
7,Cc1nc(CN(C)C2CCCN(c3cccnn3)C2)no1 (stereo not drawn),-31.9
8,Clc1cccc(-c2noc(CCN3CCN(c4ccncc4)CC3)n2)c1,61.8
9,O=C(CCc1ccco1)NS(=O)(=O)N1CCOc2ccccc21,25.2
10,O=C(Cc1cccs1)N1CCC2(CC1)COCCN2CC1CC1,21.7
11,CCc1cnc(CN2CCC(O)(c3cc(OC)cc(OC)c3)CC2)o1,11.3
12,CC(=O)Nc1nc(C(=O)N2CCCC(n3ccnc3)C2)cs1 (stereo not drawn),31.9
13,O=C(CCc1ccncc1)N1CCCC(N2CCNC2=O)C1 (stereo not drawn),37.9
14,Cc1ccc2c(c1)c(Sc1ccccc1)c(CC(=O)O)n2C,12.8
15,CC(C)CN1CCN(S(=O)(=O)c2cn(C)cn2)Cc2cccnc21,48.7
16,NC(=O)CSc1nnc2n1N=CN(c1ccccc1F)C2,-14.9
17,COCCCN(CCOC)Cc1nc2c(cnn2C)c(=O)[nH]1,25.1
18,O=C(c1ccco1)N1C2CCC(O)(CC2)C1CN1CCOCC1 (stereo not drawn),17.7

# From ChEMBL document CHEMBL4513216, “Probing the Open Global Health Chemical Diversity Library for Multistage-Active Starting Points for Next-Generation Antimalarials” (ACS Infect Dis, 2020)
